M1 PAM = positive allosteric modulators of human M1 muscarinic receptor. P11229. CHO-K1 hM1, Fluo-8 calcium fluorescence, ACh EC20; 0% = ACh EC20, 100% = maximal ACh. activation, % at 3 µM. 0.088% of 360,000 active. AID 588819; in the data active means activation above about 19%, passing the limit was not always enough
Target sequence (P11229 whole entry, looked up): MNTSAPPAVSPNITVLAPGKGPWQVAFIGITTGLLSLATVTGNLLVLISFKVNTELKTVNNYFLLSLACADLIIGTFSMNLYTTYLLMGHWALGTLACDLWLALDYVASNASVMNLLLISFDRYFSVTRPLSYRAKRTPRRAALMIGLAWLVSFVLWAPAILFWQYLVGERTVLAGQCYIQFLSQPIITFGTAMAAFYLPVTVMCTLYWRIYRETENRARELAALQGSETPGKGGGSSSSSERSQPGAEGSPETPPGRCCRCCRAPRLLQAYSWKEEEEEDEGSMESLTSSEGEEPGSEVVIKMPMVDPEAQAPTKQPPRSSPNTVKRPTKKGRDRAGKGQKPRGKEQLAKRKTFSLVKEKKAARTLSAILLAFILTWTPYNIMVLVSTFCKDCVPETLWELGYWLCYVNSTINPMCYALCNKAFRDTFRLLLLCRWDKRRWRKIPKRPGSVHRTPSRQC
CHO-K1 Ca antag = M1 antagonist counterscreen hit in parental CHO-K1 cells; ATP-induced calcium, Fluo-8 fluorescence; inhibition, % at 3 µM; 0.6% of 360,000 active; AID 602250;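 active means inhibition above a per-plate cutoff, the plate's mean sample inhibition plus 3 SD, cut at about 24% in these data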
CHRM1 agonist = human M1 muscarinic receptor agonism; P11229; activation, % at 3 µM; CHO-K1 hM1, Fluo-8 calcium fluorescence, agonist mode; 0% DMSO, 100% acetylcholine EC100; 0.33% of 360,000 active;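 active means activation above the run's mean compound activation plus 3 SD, cut at about 16% in these data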;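 further: peak over basal fluorescence ratio within a 140 s kinetic read after compound addition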
M1 ag parental = nonselective activator or artifact in parental CHO-K1 cells. Fluo-8 calcium fluorescence; scaled to maximal ATP response, vehicle zero. activation, % at 3 µM. 0.48% of 360,000 active. AID 602248; in the data active means activation above about 15%;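 further: untransfected CHO-K1 host cells lacking M1 receptor as counterscreen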
M1 PAM parental = counter-screen for M1 PAMs: effect in parental CHO-K1 cells; ATP EC20, Fluo-8 calcium fluorescence; 0% at ATP EC20, 100% at ATP max; activation, % at 3 µM; 0.02% of 360,000 active; AID 602247;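 active means activation above the run cutoff, the mean activation of all test compounds plus 3 SD, cut at about 40% in these data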;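 further: peak over basal fluorescence ratio in a 140 s read after ATP addition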
M1 antag = human CHRM1 antagonism; P11229; CHO-K1 hM1, Fluo-8 calcium fluorescence, ACh EC80 antagonist; inhibition, % at 3 µM; 1.3% of 360,000 active; AID 588852;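 active means percent inhibition above its own plate's cutoff, namely the mean of that plate's compound wells plus 3 SD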;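 further: peak over basal fluorescence ratio during 140 s after agonist addition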
Large screens that a line does not name were inactive. This is a sample that favours compounds with a hit; in the whole collection about 2.3% have one here.

O=Cc1ccc(N2CCCC2)c([N+](=O)[O-])c1	none
CCC(=O)N(Cc1cc(=O)[nH]c2ccccc12)c1ccccc1C	CHO-K1 Ca antag 55
CCOc1cccc(-c2c(C(=O)N/N=C/c3ccsc3)nnn2-c2nonc2N)c1	CHRM1 agonist 19
Nc1nc(Nc2ccccc2F)nc(N2CCOCC2)c1[N+](=O)[O-]	M1 ag parental 18
COc1ccc(OC)c(C(=O)NC(CC(N)=O)c2ccc(N3CCC(Cc4ccccc4)CC3)c([N+](=O)[O-])c2)c1 (stereo not drawn)	none
c1ccc(-n2cc(CN3CCCC3)c(-c3ccc4c(c3)OCO4)n2)cc1	M1 ag parental 20.1
COc1cc(/C=N/N=C2/NC(=O)C(Cc3ccccc3)S2)ccc1O (stereo not drawn)	M1 ag parental 24.5
CC(C)CC(O)(c1ccccc1)C(CN1CCOCC1)c1ccccc1 (stereo not drawn)	none
CN(C(=O)CSc1nc2ccccc2c(=O)n1C)C1CCS(=O)(=O)C1 (stereo not drawn)	none
Cc1c(C(=O)N2CCN(c3ccccn3)CC2)oc2c1C(=O)CC(C)(C)C2	none
CN(c1ccccc1)S(=O)(=O)c1ccc(C(=O)Nc2cccc(S(=O)(=O)N3CCOCC3)c2)cc1	none
COc1ccccc1NC(=O)CN1CCN(C2c3ccccc3-c3ccccc32)CC1	M1 PAM parental 48
CC(C)c1ccc(/C=N/n2c(COc3ccccc3)n[nH]c2=S)cc1	none
COc1ccc(C(=O)N2CCN(c3ccccn3)CC2)cc1[N+](=O)[O-]	none
CCOc1ccccc1N(CC(=O)N1CCCCCC1)S(=O)(=O)c1ccc(C)cc1	none
O=C(Cc1ccc(S(=O)(=O)N2CCOCC2)s1)N1CCN(S(=O)(=O)c2ccccc2[N+](=O)[O-])CC1	M1 antag 31.6
CC(C)CN(C(=O)COC(=O)CSc1ccccc1F)c1c(N)n(Cc2ccccc2)c(=O)[nH]c1=O	CHO-K1 Ca antag 61
CCOC(=O)c1cnc2ccccc2c1NCc1ccco1	M1 antag 92
CC(C)c1nc2c(c(=O)c3ccccc3n2C)c(=O)n1CCc1ccccc1	CHRM1 agonist 20, M1 ag parental 21
C[C@H](NC(=O)c1nc[nH]c1C(=O)NCC(=O)OCc1ccccc1)c1ccccc1	M1 antag 31.4
CCC(C)NS(=O)(=O)c1ccc(S(=O)(=O)N2CCCC3(CCCCC3)C2)cc1 (stereo not drawn)	M1 antag 36
CCC(=O)Nc1ccc(NC(=S)NC(=O)/C=C/c2ccco2)cc1	none
Cc1c(-c2ccc(Cl)cc2Cl)nc2ccccc2c1C(=O)NCCN1CCOCC1	none
Cc1cc(C)c(C#N)c(SCc2nnc(-c3ccccc3[N+](=O)[O-])o2)n1	M1 antag 42.7
CCCc1cc(=O)oc2cc(OCC(=O)NCCN3CCOCC3)c(Cl)cc12	none
O=C(Nc1cccnc1)c1ccc(Oc2ccccc2)cc1	none
CC(C)(C)C(=O)NC1CCN(CC(=O)Nc2ccc3c(c2)OCO3)CC1	none
C=CS(=O)(=O)c1ccc(Oc2ccc(S(=O)(=O)C=C)cc2)cc1	M1 ag parental 15.2
COc1c(Br)cc(Br)cc1/C=N/NC(=O)c1ccncc1	M1 ag parental 15
C=CCc1cc(Cl)ccc1OCCNCCCOC	none
O=C(C[C@@H]1C/C=C\C[C@H](NC(=O)OCC2c3ccccc3-c3ccccc32)C(=O)O[C@H](c2ccccc2)CNC1=O)NCCO	none
CCC(C)c1ccccc1NC(=O)Cc1coc2cc3c(cc12)CCC3 (stereo not drawn)	none
CC(C)=CCC/C(C)=C/CNC(=O)C[C@H]1C[C@H](C(=O)N2CCCCC2)[C@@]2(CCc3ccccc3)c3[nH]c4cc(CCC(=O)N(C)C)ccc4c3CCN2C1=O	none
S=C(NCCC(c1ccccc1)c1ccccc1)Nc1cccc(Cl)c1	CHO-K1 Ca antag 25.5
COc1ccc(CCN=C(N)NS(=O)(=O)c2ccc(C)cc2)cc1OC	none
CCCCC(=O)Nc1ncc(S(=O)(=O)c2ccc([N+](=O)[O-])cc2)s1	CHRM1 agonist 22.8
COc1ccccc1/C=C/C(=O)N1CCN(S(=O)(=O)c2cc(C)ccc2C)CC1	none
CCOC(=O)N1CCC(NC(=O)C2CCCN(S(=O)(=O)c3cccnc3)C2)CC1 (stereo not drawn)	CHO-K1 Ca antag 42
CCS(=O)(=O)c1ccc(O)c(NC(=O)COc2ccc(OC)cc2)c1	none

Bioassay records from PubChem.
